Compounds with a hit are over-represented: about 6.7% of the library has one in this group of screens.
Pf Dd2 growth – blocks growth of Plasmodium falciparum Dd2 parasites | P. falciparum Dd2 growth, SYBR Green, 72 h; stronger effect = lower value | activity change, % at 10 µM | 94,000 compounds, 2.3% hits | AID 1159554; in the data active = activity change below about -80%; inconclusive = no clear call, values can overlap the other calls
C diff HTS – inhibitors of Clostridium difficile growth; Clostridium difficile clinical isolate growth, OD600, 24 h; stronger effect = lower value; growth activity, negative = inhibition, % at 16 µg/mL (by protocol); 86,000 compounds, 0.25% hits;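 active = mean growth activity at or below -80% and every replicate also at or below -80%; inconclusive = mean at or below -80% but some replicate above -80%; inactive = mean growth activity above -80%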;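 note: 0% = DMSO wells and -100% = levofloxacin 16 µg/mL wells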
T cruzi growth-1 – blocks T. cruzi growth in NIH3T3 culture | T. cruzi beta-gal in NIH3T3, GalScreen luminescence, 90 h | inhibition, % at 8.34 µM | 77,000 compounds, 5.9% hits;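 active = mean inhibition above about 93%, with at least 55% of replicates each passing it, limit read from the data, passing the limit was not always enough; inconclusive = only one of those two conditions holds; inactive = neither condition holds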
T cruzi growth-2 – blocks T. cruzi growth in NIH3T3 host cells | shares compounds with T cruzi growth-1 | T. cruzi beta-gal in NIH3T3, GalScreen luminescence, 90 h | inhibition, % at 8.35 µM | 5,600 compounds, 72% hits | AID 651739;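 active = mean replicate inhibition above about 95% and at least 55% of replicates individually reaching it, limit read from the data; inconclusive = only one of the two criteria is met; inactive = neither criterion is met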
T cruzi growth-3 – Trypanosoma cruzi proliferation inhibition; shares compounds with T cruzi growth-1; T. cruzi beta-gal in NIH3T3, GalScreen luminescence, 90 h; inhibition, % at 2.09 µM; 5,600 compounds, 21% hits; AID 651740;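 active = mean inhibition above about 95%, with at least 55% of replicates also reaching it, limit read from the data; inconclusive = meets just one of the two conditions; inactive = meets neither condition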;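 note: plate controls were neutral control median for no effect and positive control median for full effect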
3T3 cytotox – NIH/3T3 (mouse) viability loss; shares compounds with T cruzi growth-1; NIH/3T3 viability, CellTiter-Glo ATP luminescence, 90 h; cytotoxicity (signal decrease), % at 8.35 µM; 5,600 compounds, 14% hits;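 active = mean signal decrease across replicates above about 35% based on untreated-well scatter, with enough replicates individually passing, limit read from the data; inconclusive = no rule stated though some were filed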;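 note: 0% = median of neutral control wells and 100% = median of positive control wells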
3T3 cytotox 2 – NIH/3T3 (mouse) viability loss | shares compounds with T cruzi growth-1 | NIH/3T3 viability, CellTiter-Glo ATP luminescence, 90 h | inhibition, % at 24.9 µM | 5,600 compounds, 56% hits | AID 651744;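 active = mean loss of cell viability signal at or above a set limit, and enough replicates individually reaching it; inconclusive = meets only the mean limit or only the replicate share; inactive = meets neither condition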;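 note: 0% = median of neutral control wells and 100% = median of positive control wells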
The depositor's hits bear a star; ? = inconclusive; . = no result given.

SMILES	Pf Dd2 growth	C diff HTS	T cruzi growth-1	T cruzi growth-2	T cruzi growth-3	3T3 cytotox	3T3 cytotox 2
O=C(N[C@@H]1CC[C@@H](CCNC(=O)C2CCC2)O[C@H]1CO)c1ccccn1	-9	0	.	.	.	.	.
C[C@H]1CN([C@@H](C)CO)C(=O)Cc2cc(NS(=O)(=O)c3ccc(Cl)cc3)ccc2O[C@H]1CN(C)S(=O)(=O)c1ccc(Cl)cc1	-74	18	61	.	.	.	.
Cc1ccc(S(=O)(=O)N(C)C[C@H]2Oc3cc(-c4cccc(F)c4)ccc3S(=O)(=O)N([C@@H](C)CO)C[C@@H]2C)cc1	-48	1	124*	97*	94	12	38*
CCC(=O)N1CC2(CN(Cc3nccs3)C2)c2c(n(C)c3cc(OC)ccc23)[C@@H]1CO	-8	.	.	.	.	.	.
COc1ccc(NC(=O)Nc2ccc3c(c2)[C@@H]2C[C@H](CC(=O)NCc4ccccn4)O[C@H](CO)[C@@H]2O3)cc1	7	4	21	.	.	.	.
O=C(Cc1ccccn1)N1CC(=O)N2[C@@H](CO)[C@H](c3ccc(C#CC4CCCCC4)cc3)[C@@H]2C1	7	-7	.	.	.	.	.
C[C@@H]1CCCCO[C@@H](CN(C)C(=O)c2ccccc2)[C@H](C)CN([C@@H](C)CO)C(=O)c2cc(NC(=O)Nc3ccc(C(F)(F)F)cc3)ccc2O1	-16	3	102*	105*	108*	-8	-6
C[C@H]1CN([C@@H](C)CO)C(=O)c2cc(-c3ccc(C#N)cc3)cnc2O[C@@H]1CN(C)C(=O)c1ccccc1	5	4	32	.	.	.	.
CCCNC(=O)N1[C@@H](C#N)[C@H](c2ccc(C#Cc3cccc(F)c3)cc2)[C@@H]1CO	-39	-11	?	99*	43	21	?
COC(=O)C[C@H]1C[C@@H]2c3cc(NC(=O)c4cccnc4)ccc3O[C@@H]2[C@H](CO)O1	6	0	-16	.	.	.	.
C[C@@H]1CCCCO[C@H](CN(C)Cc2ccncc2)[C@H](C)CN([C@@H](C)CO)C(=O)c2cc(NC(=O)C3CCCCC3)ccc2O1	-10	-5	90	.	.	.	.
CCCNC(=O)N1[C@@H](C#N)[C@H](c2ccc(C3=CCCCC3)cc2)[C@@H]1CO	-67	-22	103*	98*	107*	21	33*
O=C(CN1CCOCC1)N1CCCCN2[C@H](CO)[C@@H](c3ccc(C#Cc4ccccc4)cc3)[C@@H]2C1	-1	-2	64	.	.	.	.
C[C@H]1CN([C@@H](C)CO)C(=O)c2cc(NC(=O)C3CCCCC3)ccc2O[C@H]1CN(C)Cc1ccc(C(F)(F)F)cc1	-5	8	15	.	.	.	.
COc1ccc(S(=O)(=O)Nc2ccc3c(c2)C(=O)N([C@H](C)CO)C[C@H](C)[C@@H](CN(C)S(=O)(=O)c2ccc(OC)cc2)OCCCC[C@H](C)O3)cc1	-63	3	?	111*	51	6	13
CC(C)C#Cc1ccc([C@H]2[C@@H](C#N)N(C(=O)c3cccc(F)c3)[C@@H]2CO)cc1	-35	0	98*	99*	108*	4	38
C[C@@H]1CCCCO[C@@H](CN(C)CC2CC2)[C@@H](C)CN([C@H](C)CO)C(=O)c2cc(NS(=O)(=O)c3ccc(Cl)cc3)ccc2O1	-62	-2	28	.	.	.	.
COc1cccc(C#Cc2ccc3c(c2)[C@H]2[C@H](CCN2C(=O)c2ccc4c(c2)OCO4)[C@H](CO)N3)c1	-75	34	.	.	.	.	.
CC(C)NC(=O)N(C)C[C@@H]1Oc2cc(-c3cncnc3)ccc2S(=O)(=O)N([C@@H](C)CO)C[C@@H]1C	-29	2	-3	.	.	.	.
O=C(C[C@H]1CC[C@H]2[C@@H](COC[C@H](O)CN2C(=O)c2cnccn2)O1)NCc1ccccc1	-2	.	37	.	.	.	.
N#C[C@H]1[C@@H](c2ccccc2)[C@H](CO)N1C(=O)CCN1CCCCC1	7	-14	-51	.	.	.	.
C[C@@H]1CN([C@H](C)CO)C(=O)c2cc(C#Cc3cccc(F)c3)cnc2O[C@H]1CN(C)C(=O)c1ccccc1F	-85*	-6	104*	106*	44	43*	?
C[C@@H]1CCCCO[C@H](CN(C)Cc2ccc3c(c2)OCO3)[C@H](C)CN([C@@H](C)CO)C(=O)c2cc(NC(=O)Nc3ccc(F)cc3)ccc2O1	-64	12	105*	105*	103*	8	104*
C[C@@H]1CN([C@H](C)CO)C(=O)c2cc(NS(=O)(=O)c3ccc(F)cc3)ccc2O[C@@H](C)CCCCO[C@H]1CN(C)S(=O)(=O)c1ccc(Cl)cc1	-75	-1	?	105*	113*	-1	13
C[C@@H]1CCCCO[C@H](CN(C)S(=O)(=O)c2ccc(Cl)cc2)[C@@H](C)CN([C@@H](C)CO)C(=O)c2cc(NS(=O)(=O)c3cccs3)ccc2O1	.	-1	110*	113*	70	7	3
SMILES	Pf Dd2 growth	C diff HTS	T cruzi growth-1	T cruzi growth-2	T cruzi growth-3	3T3 cytotox	3T3 cytotox 2
CCCN(C)C[C@@H]1OCCCC[C@@H](C)Oc2ccc(NC(=O)C3CCCCC3)cc2C(=O)N([C@@H](C)CO)C[C@@H]1C	-34	19	85	.	.	.	.
O=C(C[C@@H]1C[C@@H]2c3cc(NC(=O)Nc4ccc(C(F)(F)F)cc4)ccc3O[C@@H]2[C@@H](CO)O1)NCc1ccc(Cl)cc1	-45	.	112*	109*	24	-21	-1
CN1c2ccc(-c3ccccc3)cc2[C@H]2[C@H](CCN2S(=O)(=O)c2ccccc2F)[C@H]1CO	-3	1	-9	.	.	.	.
COCCNC(=O)[C@H]1[C@H](CO)[C@H]2Cn3c(ccc(-c4ccc(OC)cc4)c3=O)[C@@H]1N2C(=O)NC(C)C	20	4	100*	18	-23	14	19
O=C(C[C@@H]1CC[C@H]2[C@@H](COC[C@H](O)CN2Cc2ccc(Oc3ccccc3)cc2)O1)N1CCN(c2ccccc2)CC1	-73	7	130*	102*	62	38*	101*
CCCC#Cc1cnc2c(c1)C(=O)N([C@H](C)CO)C[C@@H](C)[C@@H](CN(C)C(=O)Nc1cccc(F)c1)O2	-36	14	66	.	.	.	.

Assay outcomes deposited in PubChem by Broad Institute.
